The whole screen tested about 65,000 compounds, of which about 2,100 (3.2%) showed an effect of 50% or more. The median lay at about -52%. The entries come from a sample that favours strong results as a whole.

The test relates to Plasmodium falciparum. The test is described as follows: Screen against P. falciparum Asexual Blood Stage (ABS), at 5uM. The note with it: tested at 5 uM. The class given is functional, Dd2.
Consider `CCN1CCC2(CCC1=O)CN(c1nccc(N)n1)CCN2C` (configuration not stated), for which the INHIBITION is recorded as -4.03%.

Regarding `Cc1cccc(CO[C@@H]2CC[C@H]3[C@H]2OCCN3Cc2ccoc2)n1`, the INHIBITION is reported as -50.4%.

On to `O=C(NCc1ccccn1)[C@@H]1COC[C@H]2CNC[C@H]21`, for which the INHIBITION was -8.97%.

Consider `COCCN1C[C@@H](C)[C@@]2(COCCN(C(=O)c3ccno3)C2)C1`, for which the INHIBITION is -103%.

`COc1ccc(-c2ccoc2)cc1CNC1CCCC1`: the INHIBITION was 70.2%.

As for `OCCCN(CCc1cccc(F)c1)C1CC1`, the INHIBITION is listed as -63.8%.

In the case of `CN(C)[C@@H]1CN(C(=O)Cc2cccc(F)c2)[C@@H]2CCCO[C@H]12`, the INHIBITION was 24.8%.

For `CN(Cc1cccc(F)c1)C(=O)CN1CCCC1CCc1ccccc1` (configuration not stated), the INHIBITION is reported as 75%.

As for `Cc1ccc2c(n1)N(C)CCN(CCN1CCCC1)C2`, the INHIBITION is listed as -5.37%.

Regarding `Cc1cc(N2CCCN(CCc3ccccc3)CC2)ccn1`, the INHIBITION was 87%.

On to `Cn1c(CCN2CCN(c3ccc(O)cc3)CC2)nc2ccccc21`, for which the INHIBITION is on record as -128%.

Take `CO[C@@H]1CC[C@H]2[C@H]1OCCN2CC1CCOCC1`: the INHIBITION is recorded as -21.2%.

Take `c1cnc(N2C[C@H]3CN(CC4CCOC4)C[C@H]3C2)nc1` (some centres not stated): the INHIBITION is recorded as -53%.

On to `O=C1CO[C@@H]2CNC[C@H]2N1CC1CC1`, for which the INHIBITION is recorded as -97.4%.

For `O=C(NCCc1ccncc1)[C@H]1CC[C@@H]2[C@@H](CCN2CC2CC2)O1`, the INHIBITION is listed as -3.59%.

Regarding `CNC(=O)[C@@H]1CN(Cc2ccccc2)C[C@H]1C(=O)c1ccc(F)cc1`, the INHIBITION was -109%.

Consider `O=C1C[C@H]2[C@H](CCN2Cc2ccccn2)N1CC1CC1`, for which the INHIBITION was -90.1%.

As to `COc1ccc(CN2CC[C@@H](O)[C@@H]2Cc2ccccc2)cc1`, the INHIBITION stood at 80.7%.

On to `O[C@@H]1CCN(CC2CC2)[C@H]1Cc1ccccc1`, for which the INHIBITION was 63.2%.

`COc1ccc(CN2C[C@@H]3OCCN(c4ncccn4)[C@@H]3C2)cc1`: the INHIBITION is reported as -2.3%.

As for `O=C(c1ccccc1)N1CCO[C@@H]2CNC[C@@H]21`, the INHIBITION is on record as -70.7%.

Take `Fc1ccccc1-c1cc(N2[C@@H]3CC[C@H]2CNC3)n2nccc2n1`: the INHIBITION was -59%.

Regarding `CCc1cc(N2CCN3CCCCC3C2)n2nccc2n1` (configuration not stated), the INHIBITION was found to be 6.52%.

As for `CC(C)c1cc(N2CC[C@H](F)C2)n2nccc2n1`, the INHIBITION was determined as 70.9%.

In the case of `O=C1N(Cc2ccccn2)C[C@H]2CN(C3CCC3)CCN12`, the INHIBITION is reported as -13.7%.

On to `O=C(C[C@@H]1COC[C@H]2CN(C3CCC3)C[C@@H]12)NCc1cccnc1`, for which the INHIBITION is -138%.

With `CCOC[C@@H]1CC[C@H]2[C@H](CCN2Cc2c(C)noc2C)O1`, the INHIBITION is on record as -96.4%.

The record behind these values is ChEMBL document CHEMBL4513216, “Probing the Open Global Health Chemical Diversity Library for Multistage-Active Starting Points for Next-Generation Antimalarials” (ACS Infect Dis, 2020).
